The results in this text go back to PubChem BioAssay AID1259343 (VanderVen Lab, College of Veterinary Medicine, Cornell …, 2017).

The whole screen tested about 6,200 compounds, of which about 2,900 (47%) were called active. No stated cut-off is given here; in the data, active means inhibition above about 50%; inactive means the rest. So high a share suggests a set chosen from earlier hits. This is one part of the list.

Usually inhibition stands for the relative decrease from the control value, in per cent.

The nature of the test: Mycobacterium tuberculosis growth inhibition, primary screen (AID 1259343). The settings on record: inhibition: at 10 µM, hits give high values; outcome: 10 uM.
Consider `Cc1nn2c(-c3ccccc3Cl)cc(C(=O)O)nc2c1-c1ccccc1`, for which the inhibition is 71.1% (active).
The same measure for `Cc1cc(NC(=O)CSc2ccc(-c3ccc(C)c(C)c3)nn2)no1`: 33.5% (inactive); for `Fc1ccccc1OCc1n[nH]c(=S)o1`: 47.7% (inactive); for `O=C1NC(=S)SC1=Cc1cccc(C(F)(F)F)c1`: 14.4% (inactive).
The result for `CC(C)c1cc(C(=O)NC2CCN(c3cccc(F)c3)CC2)n[nH]1` reads 41.4% (inactive); that for `Cc1c(C(=O)NCc2ccc(C(F)(F)F)cc2)sc(=O)n1Cc1ccc(F)cc1`, 20.5% (inactive); that for `CCc1c(C)nc(-c2ccc(C(F)(F)F)cc2)nc1N1CCNCC1`, 61.7% (active).
`CCCOc1ccc(Cc2nn[nH]n2)cc1`: the inhibition was 34.6% (inactive).
For `COCCCCC(=O)Nc1cc(C(F)(F)F)[nH]n1`, the inhibition is 78% (active).
For the compound `COC(=O)c1sc(NC(=O)CCCl)c(C(=O)OC)c1C`, the inhibition is 101% (active).
The result for `CN(Cc1cc(-c2ccncc2)no1)Cc1ccc(Cl)s1` reads 54.1% (active); that for `CCOc1ccc(-c2nc(CN3N=NC4C(=O)N(c5ccc(C)c(Cl)c5)C(=O)C43)c(C)o2)cc1` (centres undefined), 20.2% (inactive); that for `COc1ccc2c([N+](=O)[O-])c(-n3nnc4ccccc43)[nH]c2c1`, -24.2% (inactive).
The result for `c1ccc2c(c1)[I+]c1ccccc1-2` reads 101% (active); that for `CC(=O)c1ccc(-c2ccc(Br)s2)cc1`, 37% (inactive); that for `N#Cc1c(C(F)(F)F)cc(=O)n2c1[nH]c1ccccc12`, 101% (active).
The same measure for `Cc1cccc(CN(CCN2CCOCC2)Cc2ccc(C(O)(c3cccc(F)c3)c3cccc(F)c3)o2)c1`: 17.9% (inactive).
Take `COCCN=c1scc(-c2ccc(Br)cc2)n1N=Cc1ccc(F)cc1`: the inhibition was 40.8% (inactive).
The result for `CC(=O)c1cccc(CN2CCC(C(=O)Nc3cccc(-c4cccc(F)c4)c3)CC2)c1` reads 69% (active); that for `Clc1cccc(OCOCOc2cccc(Cl)c2)c1`, 1.77% (inactive); that for `CN(Cc1ccccc1)C(=O)c1ccc(Nc2nc(C(N)COCc3ccccc3)cs2)nc1` (centres undefined), 97.6% (active).
The same measure for `C/C(=C\c1ccccc1)C1Nc2ccccc2C(=O)N1C` (centres undefined): 48.1% (inactive).
The same measure for `O=C1c2ccccc2-c2nc3nonc3nc21`: 103% (active); for `COCCc1noc(C2CC2c2ccc(C)s2)n1` (centres undefined): 90.7% (active).
Consider `Cc1ccc(S(=O)(=O)NCC2COc3ccccc3C2)cc1F` (centres undefined), for which the inhibition is -9.55% (inactive).
Consider `S=c1nnc2c3ccccc3[nH]c2n1CCc1ccccc1`, for which the inhibition was 18% (inactive).
In the case of `OCC1(CCCc2ccccc2)CCN(Cc2cc(Cl)ccc2O)CC1`, the inhibition was 38.5% (inactive).
Regarding `COc1ccc(C(N)c2csc(Nc3ccc(C(F)(F)F)cn3)n2)cc1` (centres undefined), the inhibition was 86.2% (active).
The same measure for `C(=Nc1ccc(C23CC4CC(CC(C4)C2)C3)cc1)c1ccncc1`: -6.32% (inactive).
Consider `O=S(=O)(C1=Cc2ccccc2CC1)N1CCC2CCCCC2C1` (centres undefined), for which the inhibition is 21.1% (inactive).
The same measure for `COCCCNC(=O)CSc1nnc(Nc2ccccc2Cl)s1`: 80.1% (active); for `CC(C)(C)C1CCC(=NNc2ccc([N+](=O)[O-])cc2)CC1` (centres undefined): -18.8% (inactive); for `COc1ccc(-c2ccc(=O)n(Cc3ccccc3C)n2)cc1`: 27.4% (inactive).
Take `NC(=S)Nc1ccc(F)cc1`: the inhibition is 52.9% (active).
`CCCCN(C)C(=O)c1ccc(Nc2nc(C(N)COCc3ccccc3)cs2)nc1` (centres undefined): the inhibition is 64.2% (active).
The same measure for `COC(=O)c1ccc(C(=O)NNc2nc3c(C)cccc3s2)cc1`: 99.7% (active).
The same measure for `CCc1cc(=O)[nH]c(-n2nc(C)cc2NC(=O)Cc2ccc(OC)c(OC)c2)n1`: 48% (inactive); for `COCCN=c1scc(-c2ccc(OC(F)F)cc2)n1N=CC1CC2C=CC1C2` (centres undefined): 101% (active); for `CCc1ccccc1Oc1nc(NC(C)C)nc2ccsc12`: 31.8% (inactive).
`Nc1ccc2oc(=O)ccc2c1`: the inhibition is 77.1% (active).
Regarding `Cc1oc(-c2ccc(C(F)(F)F)cc2)nc1CN(C)CC1COc2ccccc2O1` (centres undefined), the inhibition is 53.7% (active).
The same measure for `CSc1nc2ccc(N=Cc3c[nH]c4ccccc34)cc2s1`: 95.1% (active).
The result for `COc1cccc(CC2(C(=O)O)CCN(c3ccc(Cl)cn3)CC2)c1` reads 90.8% (active); that for `Cc1cc2cccc(C(=O)N3CCN4CCN(C)C(=O)C4C3)c2o1` (centres undefined), 0.8% (inactive).
The result for `CCc1cc2c(N3CCCCC3)ncnc2s1` reads 46.7% (inactive).
For `COc1ccc(O)c(C=Nc2ccc3c(c2)OCO3)c1`, the inhibition is 65.5% (active).
In the case of `O=c1c(Cl)c(Nc2ccc3c(c2)CCC3)cnn1-c1ccccc1`, the inhibition was 21.7% (inactive).
The same measure for `CN(Cc1nc2c(s1)CCCC2)C(=O)c1cc(COc2ccc(-n3cncn3)cc2)on1`: 85.4% (active).
As to `FC1(F)Oc2ccc(NCc3nc(-c4ccsc4)no3)cc2O1`, the inhibition was 48.7% (inactive).
Take `CC1CCc2sc(-c3nnc(SCc4nc(-c5cccs5)no4)o3)cc2C1` (centres undefined): the inhibition is 5.99% (inactive).
The result for `O=C1c2ccccc2C(=O)c2oc(-c3cc([N+](=O)[O-])cc([N+](=O)[O-])c3)nc21` reads 61.8% (active).
With `Cc1noc(C)c1C(=O)Nc1nc2cc(C(C)(C)C)ccc2o1`, the inhibition is 100% (active).
Take `O=C(c1cc(COc2cccc(C(F)(F)F)c2)on1)N1CCCC(CCCO)C1` (centres undefined): the inhibition was 47.5% (inactive).
The same measure for `C(=Cc1ccccc1)CSc1nnc(-c2c[nH]c3ccccc23)o1`: 19.9% (inactive).
The same measure for `Fc1ccccc1-c1nnc(SCc2ccccc2Br)o1`: 1.69% (inactive).
Turning to `NC(=S)c1cc2ccccc2oc1=O`, the inhibition is 101% (active).
Turning to `O=C1c2ccccc2-c2nn(CN3CCN(c4ccccc4)CC3)c3cccc1c23`, the inhibition was 31.3% (inactive).
For the compound `C=CCSc1nc2sc(C(=O)O)c(C)c2c(=O)[nH]1`, the inhibition is 26.3% (inactive).
`C[n+]1c2cc(N)ccc2cc2ccc(N)cc21`: the inhibition was 92% (active).
For the compound `CCN(Cc1ccccc1)C(=O)c1ccc(-c2ccccc2)nc1N1CCOCC1`, the inhibition was 20.4% (inactive).
As for `Brc1ccc(Sc2ncnc3sccc23)cc1`, the inhibition is 19.4% (inactive).
The result for `O=C(NS(=O)(=O)C1CCCC1)c1ccc(F)c(F)c1` reads 25.9% (inactive).
On to `COc1cccc(OCC(=O)Oc2ccc(C(=O)c3ccc(C)cc3)cc2)c1`, for which the inhibition was 53% (active).
Regarding `COC(=O)COc1ccc2c(=O)c(Oc3ccc(OC)cc3)coc2c1`, the inhibition was 8.04% (inactive).
The same measure for `O=C(CN1CCCc2cc(F)ccc21)NCc1ccco1`: 44% (inactive); for `COc1ccc2cc(C=C3COc4ccccc4C3=O)ccc2c1`: -0.42% (inactive).
Regarding `COc1ccc(Oc2ccc(C(=O)NCCN3CCNC3=O)cc2)cc1`, the inhibition was 73.9% (active).
The result for `CS(=O)(=O)c1nc(-c2ccccc2)cc(C(F)(F)F)n1` reads 99.7% (active); that for `O=C(Cc1cnn(-c2ccccc2)c1)NCC1CCCCC1`, 45% (inactive); that for `Cc1ccc(-c2cc(C(F)F)nc(S(C)(=O)=O)n2)cc1`, 90.4% (active).
The result for `O=C(C1CC1)N1CCC(NCc2ccc(-c3cccc(Br)c3)s2)CC1` reads 44.8% (inactive).
Turning to `CCn1cc(C(CC(=O)O)c2cccc(F)c2)c2ccccc21` (centres undefined), the inhibition was 18.8% (inactive).
The result for `O=C(OCc1cc2c(cc1Br)OCO2)c1cccc(O)c1` reads -12.8% (inactive); that for `COc1ccccc1-c1noc(CSc2nc3ccccc3o2)n1`, 89.1% (active).
The same measure for `O=C(N1CCC(Cc2ccc(-c3ccccc3)cc2)CC1)C(F)(F)C(F)F`: 39.3% (inactive).
The result for `CCN(Cc1cccc(C(N)=O)c1)c1ccccc1C` reads 27.3% (inactive); that for `CCNC(=S)NN=C(C)c1cccs1`, 101% (active); that for `COc1ccccc1N1CCC(CNc2cncc(Cl)n2)C1` (centres undefined), 85% (active).
Take `O=C(c1ccc(Cl)s1)N1CCCC(Nc2ccc3c(c2)OCO3)C1` (centres undefined): the inhibition was 44.6% (inactive).
The result for `CC(Oc1ccc(Cl)cc1)C(=O)NC(C)c1cccs1` (centres undefined) reads 94.5% (active); that for `O=c1ccc2ccc(OS(=O)(=O)c3cccs3)cc2o1`, 90.5% (active); that for `CN(C)P(=NC(=S)Nc1ccc(SC(F)F)cc1)(c1ccncc1)N(C)C`, “inactive”.
The same measure for `CNC(=O)NC(=O)CCSC(C)c1nc(-c2ccc(C)c(F)c2)no1` (centres undefined): 91.8% (active).
As for `O=S(=O)(NC1CCN(C2CC2)CC1)c1cc(Cl)cc(Cl)c1`, the inhibition is 4.16% (inactive).
Regarding `O=c1c2c(F)c(F)c(F)c(F)c2on2c3c(nc12)CCCC3`, the inhibition is 44.8% (inactive).
In the case of `CN(C)C=NC1=NN(c2ccccc2)CC1`, the inhibition is -0.55% (inactive).
The same measure for `Cc1ccc(Cl)c(OCCCOc2cccc3cccnc23)c1`: 71.6% (active).
The same measure for `Nc1ncc(Cc2ccc(F)c(Cl)c2)s1`: -17.6% (inactive); for `CC(=O)N1CCN(CC(=O)Nc2nc3ccc(F)cc3s2)CC1`: 15.5% (inactive).
The result for `Cc1ccc(C=NNC(=S)NC2CCCCC2)o1` reads 101% (active).
Take `O=C(Nc1ccc(Br)cc1)c1cc(Br)cc(Br)c1O`: the inhibition is 101% (active).
As to `CC(Nc1nc(-c2cccs2)nc2cc(Cl)ccc12)c1ccccc1` (centres undefined), the inhibition was 3.37% (inactive).
Regarding `Cc1ccc(N=Nc2cn[nH]c2C)cc1`, the inhibition is -8.23% (inactive).
The result for `Cc1ccc(CNc2nccn(-c3cc(C)cc(C)c3)c2=O)cc1` reads 53.9% (active).
For the compound `OCC#CCSc1nnc(-c2ccccc2Br)o1`, the inhibition was 99.2% (active).
Turning to `FC(F)Oc1ccc(-c2csc(=Nc3cccnc3)n2C2CC2)cc1`, the inhibition was 80.6% (active).
With `COc1cc(C(=O)C(C#N)C(=O)CC(C)(C)C)ccc1C` (centres undefined), the inhibition was 101% (active).
Consider `COc1ccc(-c2cc(C(=O)NCCN3CCCCC3)nc3c(-c4ccccc4)c(C)nn23)cc1`, for which the inhibition is 38.1% (inactive).
The result for `Cc1cc(C)cc(-c2nnc(SCc3cc(C)on3)o2)c1` reads 34.2% (inactive); that for `COc1ccc(CC(=O)Nc2cc(-c3cccs3)nn2-c2nc(C)cc(=O)[nH]2)cc1`, 99.4% (active).
For `CC(C)=CCN1N=C(c2ccccc2)C(O)O1` (centres undefined), the inhibition is 86% (active).
The same measure for `O=C(COc1ccc(F)cc1)NCc1csc(Br)c1`: -34.9% (inactive); for `CCC1C=CCN1C(=O)c1cc(COc2ccc3sc(C)nc3c2)on1` (centres undefined): 94.8% (active); for `COc1ccc(Cc2[nH]n3c(=O)cc(C)nc3c2-c2ccccc2)cc1`: 37.9% (inactive).
